This is an account of results in the supplement of paper PMC8699584.

The term cell viability denotes a read-out of living cells in per cent, often relative to untreated cells.

In one test the test system is Molm13. As to the kind of experiment: cell viability relative to DMSO control (bortezomib = 0%); higher = less growth inhibition. To be noted: 10 nM; 72 h. In outline: (§1)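 Cell viability was assessed by CellTiter-Glo luminescence. Acute myeloid leukemia cells were seeded at 1000 cells per well in 50 µL on a 384-well library of 679 compounds at a single 10 nM dose for 72 h. Per-plate linear regression set DMSO-treated cells at 100% and positive-control-treated cells at 0%.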

Another test relates to Mv4-11. The test is described as above. To be noted: 10 nM; 72 h. In outline: as §1

Values joined by “and” are separate entries in the source; they are usually repeats but may differ in a detail not shown here. Equal entries are not always repeated. Structures can show the parent of a compound that is named as a salt. ± gives the standard deviation of the averaged measurements.

With `COc1ccc(COc2ccc(Cc3cnc(N)nc3N)cc2OC)cc1`, the cell viability in the test on Molm13 was 110 ± 17%; in the test with Mv4-11, 123 ± 11%.
Taken in the same sequence, the figures for `COc1cc2ncnc(Sc3nnc(C)s3)c2cc1OC` were 127 ± 30% and 115 ± 14%.
Taken in the same sequence, the figures for `CCn1c(N)c(C(=O)NC)c(=O)c2ccc(C#CC(C)(O)COC)nc21` (configuration not stated) were 110 ± 4.6% and 115 ± 8.3%.
Taken in the same sequence, the figures for `Cc1cc(CN2CCN(c3c(Br)cnc4nc(-c5ccc(N6CCN(C)CC6)cc5)[nH]c34)CC2)no1` were 85.6 ± 1.8% and 95.3 ± 3.4%.
Consider `CC(=O)Nc1cccc(-n2c(=O)n(C3CC3)c(=O)c3c(Nc4ccc(I)cc4F)n(C)c(=O)c(C)c32)c1`, for which the cell viability came out at 101 ± 25% in the test with Molm13 and 107 ± 1.9% in the test on Mv4-11.
Taken in the same sequence, the figures for `CCCCC/C=C\C/C=C\C/C=C\C/C=C\CCCC(=O)NC[C@]1(C)CCC[C@]2(C)c3ccc(C(C)C)cc3CC[C@@H]12` [Arachidonic Acid Leelamide] were 105 ± 17% and 112 ± 1.2%.
Turning to `Cc1c(CN2CCN(S(C)(=O)=O)CC2)sc2c(N3CCOCC3)nc(-c3cnc(N)nc3)nc12`, the values for the cell viability in the test on Molm13 and in the test on Mv4-11 were 106 ± 16% and 107 ± 9.6%, respectively.
Taken in the same sequence, the figures for `C=CC(=O)Nc1cc(Nc2nccc(-c3cn(C)c4ccccc34)n2)c(OC)cc1N(C)CCN(C)C` [AZD-9291 mesylate] were 102 ± 5.5% and 94.8 ± 6.1%.
Taken in the same sequence, the figures for `O.O.O.O.O=C([O-])CC(O)(CC(=O)[O-])C(=O)[O-].[Li+].[Li+].[Li+]` [Lithium citrate tribasic tetrahydrate] were 109 ± 1.3% and 114 ± 1.7%.
Taken in the same sequence, the figures for `Cn1cc(C2=C(c3cn(CCCSC(=N)N)c4ccccc34)C(=O)NC2=O)c2ccccc21` [Bisindolylmaleimide IX (mesylate)] were 99.3 ± 4.7% and 104 ± 12%.
For the compound `COc1ccc(CCNCc2ccc(OCc3ccc(Cl)nc3)c(OC)c2)cc1OC` [SBE 13 hydrochloride], the cell viability is 99.3 ± 18% with Molm13 and 107 ± 3% in the test with Mv4-11.
Taken in the same sequence, the figures for `COc1ccc([C@@H]2OC[C@H]3[C@@H]2CO[C@@H]3c2ccc(O[C@@H]3O[C@H](CO)[C@@H](O)[C@H](O)[C@H]3O)c(OC)c2)cc1OC` [Forsythin] were 123 ± 20% and 102 ± 6.1%.
Regarding `COc1ccc(C(=C2C(=O)Nc3ccccc32)c2ccc(OC)cc2)cc1`, the cell viability in the test with Molm13 was found to be 95.1 ± 2.4%; in the test on Mv4-11 it was 103 ± 5%.
Taken in the same sequence, the figures for `CNC(=O)c1cc(Oc2ccc(NC(=O)Nc3ccc(Cl)c(C(F)(F)F)c3)cc2)ccn1` [Sorafenib] were 53.7 ± 6.9% and 47.8 ± 9.4%.
Taken in the same sequence, the figures for `O=S(=O)(c1cccc2cnccc12)N1CCCNCC1` [Fasudil (HA-1077) hydrochloride] were 91.5 ± 1.8% and 104 ± 5%.
Taken in the same sequence, the figures for `COc1cc2ncnc(Nc3ccc(Cl)cc3F)c2cc1OC` were 108 ± 8.2% and 102 ± 6.2%.
For the compound `COc1cc(Nc2c(C#N)cnc3cc(OCCCN4CCN(C)CC4)c(OC)cc23)c(Cl)cc1Cl` [Bosutinib], the figures for the cell viability in the test on Molm13 and in the test on Mv4-11 were 112 ± 24% and 90.8 ± 17%, respectively.
Regarding `CC(C)NCC(O)c1ccc(O)c(O)c1` (configuration not stated) [Isoprenaline hydrochloride], the cell viability stood at 114 ± 3.4% in the test with Molm13 and 101 ± 17% with Mv4-11.
Taken in the same sequence, the figures for `C=CCc1ccc(O)c(-c2ccc(O)c(CC=C)c2)c1` [Honokiol] were 105 ± 5.5% and 112 ± 14%.
Taken in the same sequence, the figures for `COc1cc2ncnc(Nc3ccc(F)c(Cl)c3)c2cc1NC(=O)/C=C/CN1CCCCC1` were 104 ± 3.3% and 108 ± 1.3%.
Taken in the same sequence, the figures for `CNC(=O)c1ccccc1Sc1ccc2c(/C=C/c3ccccn3)n[nH]c2c1` [Axitinib] were 120 ± 7% and 118 ± 10%.
In the case of `Nc1cc(C(F)(F)F)c(-c2cc(N3CCOCC3)nc(N3CCOCC3)n2)cn1` [BKM120 (NVP-BKM120, Buparlisib)], the results for the cell viability in the test on Molm13 and in the test on Mv4-11 were 93.7 ± 4.8% and 99.8 ± 2.8%, respectively.
Taken in the same sequence, the figures for `C[C@@H]1COCCN1c1cc(C2([S@](C)(=N)=O)CC2)nc(-c2cc[nH]c3nccc2-3)n1` were 114 ± 7.9% and 115 ± 3.4%.
In the case of `O=C(c1ccc(/C=C/c2n[nH]c3ccccc23)cc1)N1CCNCC1`, the cell viability with Molm13 came to 104 ± 4.2%; with Mv4-11 it was 92.9 ± 17%.
`CNC(=O)c1cc(Oc2ccc(NC(=O)Nc3ccc(Cl)c(C(F)(F)F)c3)cc2)ccn1` [Sorafenib tosylate]: the results for the cell viability with Molm13 and with Mv4-11 were 63.1 ± 6.6% and 69.2 ± 10%, respectively.
For `c1cc(-c2cnn3cc(-c4ccc(OCCN5CCCCC5)cc4)cnc23)ccn1`, the values for the cell viability with Molm13 and with Mv4-11 were 95.5 ± 6% and 117 ± 10%, respectively.
Regarding `O=C(NOC[C@H](O)CO)c1ccc(F)c(F)c1Nc1ccc(I)cc1F`, the cell viability in the test with Molm13 was 89.4% and 96.2%; with Mv4-11, 95.5% and 86.8%.
`CN1CCC(CNc2ccc3ncc(-c4cccc(OC(F)(F)F)c4)n3n2)CC1` [SGI-1776 free base]: the results for the cell viability in the test on Molm13 and in the test on Mv4-11 were 92.3 ± 5.5% and 97.7 ± 14%, respectively.
Taken in the same sequence, the figures for `Cc1cncc2cccc(S(=O)(=O)N3CCCNC[C@@H]3C)c12` [(S)-H-1152 (hydrochloride)] were 100 ± 4.3% and 101 ± 3%.
Taken in the same sequence, the figures for `COc1cc2nccc(Oc3ccc(NC(=O)C4(C(=O)Nc5ccc(F)cc5)CC4)cc3)c2cc1OC` [XL184(Cabozantinib malate)] were 15 ± 7.9% and 42 ± 6.5%.
Taken in the same sequence, the figures for `Cc1nc(-c2cn3c(n2)-c2ccc(-c4cnn(C(C)(C)C(N)=O)c4)cc2OCC3)n(C(C)C)n1` were 94.6 ± 8.3% and 123 ± 5.4%.
